In PubChem BioAssay AID1434 (Sanford-Burnham Center for Chemical Genomics, 2008):
Hit rate of the full screen: of about 220,000 compounds, about 1,600 (0.73%) were called active.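 How the source made its calls: active means mean inhibition across duplicate retests at 20 µM reaching about 50% (limit read from the data); inactive means the rest, inconclusive results apart.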 This excerpt belongs to a sample that is enriched for actives.

Biological target: Runt-related transcription factor 1 (Homo sapiens) + Core-binding factor subunit beta (Homo sapiens) (UniProt Q01196+Q13951)
Sequence (Q01196 whole entry, looked up, the tested form may be a part): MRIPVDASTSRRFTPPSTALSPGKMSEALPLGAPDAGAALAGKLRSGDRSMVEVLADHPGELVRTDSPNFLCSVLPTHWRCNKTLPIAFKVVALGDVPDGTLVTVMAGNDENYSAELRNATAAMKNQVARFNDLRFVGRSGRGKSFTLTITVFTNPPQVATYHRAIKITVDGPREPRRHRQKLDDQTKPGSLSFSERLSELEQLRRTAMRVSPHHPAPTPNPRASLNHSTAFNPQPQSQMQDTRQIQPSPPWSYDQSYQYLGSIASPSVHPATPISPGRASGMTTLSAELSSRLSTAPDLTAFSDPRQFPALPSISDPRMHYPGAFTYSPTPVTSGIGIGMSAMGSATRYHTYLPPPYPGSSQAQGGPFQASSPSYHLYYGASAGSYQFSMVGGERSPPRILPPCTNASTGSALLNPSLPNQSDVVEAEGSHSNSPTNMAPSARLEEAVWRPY
Sequence (Q13951 whole entry, looked up, the tested form may be a part): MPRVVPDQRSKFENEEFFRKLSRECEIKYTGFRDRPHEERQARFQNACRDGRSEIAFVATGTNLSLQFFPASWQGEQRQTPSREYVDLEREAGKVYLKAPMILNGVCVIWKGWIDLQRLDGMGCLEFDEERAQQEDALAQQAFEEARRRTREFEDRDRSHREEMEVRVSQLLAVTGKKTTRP
Test: disruptors of Runt domain/CBFb-SMMHC interaction – biochemical, FRET, Cerulean-Runt, Venus-CBFb-SMMHC, uHTS, primary screen (AID 1434);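 further: 0% = DMSO wells and 100% = wells with excess untagged CBFb-SMMHC; inhibitors lower the FRET ratio by blocking Runt binding to CBFb-SMMHC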
Conditions: Cerulean-Runt/Venus-CBFb-SMMHC FRET ratio 530/480, 1 h, at 20 µM, stronger effect = higher value

Structure (SMILES) | inhibition | inhibition (retest duplicate average)
CCCCc1ccc(NC(=S)N2CCCC(CO)C2)cc1 (configuration not stated) | -1.7% (inactive) | 
COc1ccc(CCn2c(=N)c(C(=O)NCc3ccco3)cc3c(=O)n4cccc(C)c4nc32)cc1 | 142% (active) | 170%
CCOC(=O)C1=C(N)N(c2ccc(C)cc2)C2=C(C(=O)CCC2)C1c1cccs1 (configuration not stated) | -7.1% (inactive) | 
Cc1ccc(NC(=O)C2(N3CCC3=O)CCCCC2)cc1 | 3.4% (inactive) | 
COc1ccc(-c2nn(C)c(=O)c3ccccc23)cc1CNC(=O)C1CCCCC1 | -3.9% (inactive) | 
NC(=O)c1c(Nc2nc3c(F)cccc3s2)sc2c1CCCC2 | 104% (active) | 175%
COc1ccc2oc(=O)c(C(=O)O)cc2c1 | 1.6% (inactive) | 
Cn1nnc(NC(=S)NC(=O)c2ccccc2)n1 | -0.2% (inactive) | 
O=[N+]([O-])c1cccc(-c2nnc3c4ccccc4c4ccccc4n23)c1 | 2.3% (inactive) | 
N#Cc1c(N)n(CCOC(=O)c2ccc(Cl)cc2)c2nc3ccccc3nc12 | 116% (active) | 152%
O=C(c1ccc(C(F)(F)F)cc1)C1CCCN(C(=O)c2csnn2)C1 (configuration not stated) | 5.6% (inactive) | 
Cc1cc(=O)oc2c(C(=O)c3ccccc3)c(OCC(N)=O)ccc12 | -4.4% (inactive) | 
c1ccc(-n2nnnc2-c2cccnc2)cc1 | -4.7% (inactive) | 
N#CC1=C(N)N(c2ccccc2)C2=C(C(=O)CCC2)C1c1ccccc1 (configuration not stated) | 29.5% (inactive) | 
Cc1cc(Cl)ccc1NNC(=O)c1snnc1C | -2.5% (inactive) | 
COc1ccc(CCNC(=O)CCn2c(=O)c3ccccc3n(CC(=O)NCC3CCCO3)c2=O)cc1OC (configuration not stated) | -0.3% (inactive) | 
COc1ccc2oc(=O)c(C(=O)N3CCCC3)cc2c1 | 3.9% (inactive) | 
Cc1ccc2nc(NCCCNC(=O)c3cnccn3)c(C#N)cc2c1 | 32% (inactive) | 
O=c1[nH]c(CN2CCN(S(=O)(=O)c3ccc4c(c3)OCCO4)CC2)nc2sc3c(c12)CCCC3 | -6.3% (inactive) | 
